697 NFkB inh = lowers PMA/ionomycin-induced NF-kB signal in 697 B cells. 697 B-cell NF-kB luciferase reporter, 16 h. inhibition, % at 4 µM. 0.33% of 330,000 active. AID 435022; in the data active = inhibition above about 35%
Beta apoptosis = blocks beta cell apoptosis; INS-1E cytokine-induced death, ATP luminescence, 48 h; percent of positive-control rescue, neutral wells zero; protection from apoptosis, % (test concentration not listed); 0.8% of 300,000 active; AID 435005;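 active = Every replicate reaches about 75%, or at least half do and their mean reaches it too, limit read from the data; inconclusive = At least half of replicates reach the limit but their mean does not; inactive = Under half of replicates reach the limit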;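 note: higher means more ATP so stronger rescue from cytokine killing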
Mdm2 MdmX PPI = inhibitors of human Mdm2/MdmX interaction | inhibition, % at 8 µM | O15151+Q00987 | 3% of 330,000 active | SaOS-2 split-luciferase Mdm2/MdmX complementation, luminescence;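 active = inhibition of at least 50% at 8 µM in the primary screen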
Target sequence (O15151 whole entry, looked up): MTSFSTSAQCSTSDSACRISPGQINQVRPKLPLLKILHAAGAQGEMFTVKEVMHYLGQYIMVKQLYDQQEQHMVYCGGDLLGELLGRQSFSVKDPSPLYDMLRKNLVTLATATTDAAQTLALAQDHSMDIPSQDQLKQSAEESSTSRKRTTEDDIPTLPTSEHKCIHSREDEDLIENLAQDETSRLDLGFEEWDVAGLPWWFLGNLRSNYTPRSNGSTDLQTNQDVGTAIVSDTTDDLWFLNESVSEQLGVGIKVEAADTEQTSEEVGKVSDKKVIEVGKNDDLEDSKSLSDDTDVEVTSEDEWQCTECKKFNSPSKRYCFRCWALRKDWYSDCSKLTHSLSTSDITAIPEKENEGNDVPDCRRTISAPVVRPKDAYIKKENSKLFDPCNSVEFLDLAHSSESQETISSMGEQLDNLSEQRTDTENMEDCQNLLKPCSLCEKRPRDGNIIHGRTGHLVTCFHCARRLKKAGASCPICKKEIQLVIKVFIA
Target sequence (Q00987 whole entry, looked up): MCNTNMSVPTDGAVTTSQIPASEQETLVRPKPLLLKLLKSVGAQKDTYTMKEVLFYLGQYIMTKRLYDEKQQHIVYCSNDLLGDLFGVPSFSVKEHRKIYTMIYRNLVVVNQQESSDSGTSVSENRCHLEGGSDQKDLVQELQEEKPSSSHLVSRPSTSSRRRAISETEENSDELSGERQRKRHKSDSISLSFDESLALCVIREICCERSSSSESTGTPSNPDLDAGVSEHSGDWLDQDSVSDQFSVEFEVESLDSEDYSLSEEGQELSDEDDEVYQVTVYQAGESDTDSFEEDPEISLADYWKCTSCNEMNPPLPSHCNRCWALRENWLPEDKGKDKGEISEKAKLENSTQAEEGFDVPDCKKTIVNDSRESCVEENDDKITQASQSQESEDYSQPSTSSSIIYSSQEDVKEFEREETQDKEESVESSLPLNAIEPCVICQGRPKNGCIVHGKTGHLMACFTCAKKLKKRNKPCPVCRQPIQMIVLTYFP
Jurkat NFkB inh = inhibitors of the PMA/ionomycin-induced NF-kB reporter in Jurkat cells; PMA/ionomycin-induced NF-kB luciferase reporter, luminescence; inhibition, % at 4 µM; 0.53% of 330,000 active; AID 435003; in the data active = inhibition above about 50%
CSC inhib = cancer stem cell inhibition; cancer stem cell-like cells viability, luminescence; inhibition, % at 7.5 µM; 1.1% of 300,000 active; AID 2717; in the data active = inhibition above about 75%; inconclusive = no clear call, values can overlap the other calls; tested in HMLE shEcad cells
Gli-Sufu antag = blocks Gli-Sufu signaling in a luciferase reporter. inhibition, % at 5 µM. Sufu-KO-LIGHT fibroblasts, Gli luciferase reporter luminescence. 0.74% of 340,000 active;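 active = inhibition above about 55%, limit read from the data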
Mdm2 MdmX conf = confirmation of human Mdm2/MdmX interaction inhibitors | shares compounds with Mdm2 MdmX PPI | Mdm2-MdmX binding, luminescent assay | inhibition, % at 8 µM | 55% of 10,000 active | AID 489028; in the data active = inhibition above about 40%
Full FLuc ctr = full-length luciferase inhibition in Mdm2/MdmX counter-screen | 77% of 6,200 active | SaOS-2 full-length luciferase counterscreen, luminescence | shares compounds with Mdm2 MdmX PPI | inhibition, % at 8 µM;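 active = mean inhibition at 8 µM reaching about 37%, which flags the compound as non-specific, limit read from the data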;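 note: p53-null SaOS-2 cells with luciferase driven by a doxycycline-inducible promoter; compound on cells about two nights before reading with doxycycline added after day one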
Each line names hits and unclear results; the compound was inactive in the other large screens (follow-up assays come after a bar, where shown). Rows were chosen to be rich in hits. Some 4.5% of all compounds tested hit in one or more screens of this group.

CN1c2ccccc2C(C)(C)C12C=Nc1c(cc(N3CCOCC3)c3ccccc13)O2 (stereo not drawn)	Mdm2 MdmX PPI 59 (no result: Beta apoptosis, CSC inhib) | Mdm2 MdmX conf inactive
CC(=O)Cn1nnc2sc(-c3ccccc3)cc2c1=O	none
COc1ccccc1C(=O)NC(=O)CSc1nnc(SC)s1	none
CCN(C(=O)CSc1nc(-c2cccs2)nc2ccccc12)C1CCS(=O)(=O)C1 (stereo not drawn)	none (no result: CSC inhib)
CC[C@]12C(=O)N(C)C[C@H]([C@@H]3C(=O)N(C)C(=O)[C@@H]31)N2C(=O)c1ccc(Cl)c(Cl)c1	none (no result: 697 NFkB inh, Beta apoptosis, Mdm2 MdmX PPI, Jurkat NFkB inh, CSC inhib)
Clc1ccc2c(N/N=C/c3ccccc3Br)ccnc2c1	Mdm2 MdmX PPI 101 | Mdm2 MdmX conf 82 | Full FLuc ctr 52
Cc1cccc(NC(=O)Nc2ccc(C#N)cc2)n1	Mdm2 MdmX PPI 78 | Mdm2 MdmX conf 67 | Full FLuc ctr 78
CCCc1cc(=O)[nH]c(SCC(=O)N2CCCCCC2)n1	none
Cc1ccc(NC(=O)CSc2nc(=O)n(Cc3ccncc3)c3c2CCC3)c(C)c1	none (no result: Beta apoptosis)
CCN(CC)CCNC(=O)c1ccc(NC(=O)c2cc(-c3ccco3)nc3ccccc23)cc1	Mdm2 MdmX PPI 55 | Mdm2 MdmX conf inactive
CCOC(=O)C(C)/C(C)=N/NC(=O)c1cc2ccccc2cc1O (stereo not drawn)	Beta apoptosis inconclusive, Mdm2 MdmX PPI 81.8 | Mdm2 MdmX conf 81.2 | Full FLuc ctr 56.1
Cc1cc(-c2ccccc2)nc(N2CCN(c3ccccn3)CC2)n1	Mdm2 MdmX PPI 59 | Mdm2 MdmX conf inactive
O=C(CN1C(=O)/C(=C/c2ccc(Cl)cc2)SC1=S)NC1C=CS(=O)(=O)C1 (stereo not drawn)	none
O=C(NCCc1c[nH]c2ccccc12)C(=O)NCC1OCCCN1S(=O)(=O)c1cc(F)ccc1F (stereo not drawn)	none
CC(C)c1ccc(NC(=O)CCN2C(=O)[C@@H]3Cc4ccccc4CN3C2=O)cc1	none
Cc1cc(/C=C2/C(=O)NN(c3ccccc3)C2=O)c(C)n1-c1cccc(O)c1	Mdm2 MdmX PPI 73.0 | Mdm2 MdmX conf 71.9 | Full FLuc ctr 122.0
CCCn1c(=O)c(C(=O)NCc2ccccn2)c(O)c2ccccc21	Mdm2 MdmX PPI 63 | Mdm2 MdmX conf inactive
Cc1ccc(C)c(-c2cc(C(=O)Nc3sc(C)c(C)c3C(N)=O)c3ccccc3n2)c1	Mdm2 MdmX PPI 51 | Mdm2 MdmX conf inactive
COCc1cc(C)nc(OCC(=O)N/N=C/c2ccc(-c3cc([N+](=O)[O-])ccc3Cl)o2)c1C#N	Mdm2 MdmX PPI 69 | Mdm2 MdmX conf inactive
O=C1C=C(c2cccc(Br)c2)C[C@@H](c2ccc3c(c2)OCO3)C1	none
Cc1ccc(NC(=O)c2nc[nH]c2C(=O)NCCCCCNC(=O)OC(C)(C)C)cc1	none
CCOC(=O)[C@H]1[C@H]2COc3ccc(Cl)cc3[C@@H]2N2C(=O)CN(C)C(=O)[C@@]12C	none
CS(=O)(=O)/C(C#N)=C/c1c(-c2ccccc2)nc2n1CCS2	none
COc1ccc2ncccc2c1Cc1c(OC)ccc2ncccc12	none (no result: 697 NFkB inh, Beta apoptosis, Mdm2 MdmX PPI, Jurkat NFkB inh, CSC inhib)
CC(C)(C)OC(=O)NCCCC[C@H](NC(=O)c1[nH]cnc1C(=O)Nc1ccc(CNC(=O)OC(C)(C)C)cc1)C(=O)OC(C)(C)C	Mdm2 MdmX PPI 87 | Mdm2 MdmX conf 47 | Full FLuc ctr 75
Cc1ccccc1-c1cc(C(=O)Nc2nc3c(s2)CCCC3)c2ccccc2n1	Mdm2 MdmX PPI 62 | Mdm2 MdmX conf 48 | Full FLuc ctr inactive
COc1ccc2ccccc2c1-c1sc(Nc2ccccc2)n[n+]1-c1ccc(F)cc1	Mdm2 MdmX PPI 76 | Mdm2 MdmX conf inactive
O=C(Oc1c(Cl)cc(Cl)c2cccnc12)c1ccco1	Beta apoptosis 91, Mdm2 MdmX PPI 71, CSC inhib active | Mdm2 MdmX conf 60 | Full FLuc ctr 36
Cc1ccc(N(CC(=O)NC(C)C)C(=O)CCC(=O)Nc2nccs2)c(C)c1	none
C=CCNc1nc(NCc2ccccc2)c(C#N)c2c1CN(C)CC2	Mdm2 MdmX PPI 74 | Mdm2 MdmX conf 52 | Full FLuc ctr 61
Cc1cc(C(C)(C)C)cc(C)c1Cn1c2[n+](c3ccc(C(F)(F)F)cc31)CCCCC2	Beta apoptosis 86, Mdm2 MdmX PPI 72 | Mdm2 MdmX conf 48 | Full FLuc ctr 50
Cc1ccc(NC(CNS(=O)(=O)c2ccc(Cl)cc2)c2ccccc2)cc1 (stereo not drawn)	Mdm2 MdmX PPI 52 | Mdm2 MdmX conf inactive
Cc1cc(C)n(-c2ccc3cccc(NS(C)(=O)=O)c3n2)n1	Mdm2 MdmX PPI 74, CSC inhib 87 (no result: Beta apoptosis) | Mdm2 MdmX conf 44 | Full FLuc ctr inactive
CCc1cc(=O)oc2cc3occ(-c4ccc(OC)c(F)c4)c3cc12	Mdm2 MdmX PPI 64 | Mdm2 MdmX conf 74 | Full FLuc ctr 62
CC1=NN(c2ccc(C(=O)O)cc2)C(=O)/C1=C/c1ccc(-c2ccccc2F)o1	none (no result: Gli-Sufu antag)
O=C(CCNC(=O)c1ccco1)Nc1ccc(OC(F)(F)F)cc1	none
COc1cc2oc(-c3ccc(O)cc3)cc(=O)c2c(OC)c1O	Mdm2 MdmX PPI 51 (no result: Beta apoptosis, CSC inhib) | Mdm2 MdmX conf inactive
O=C(C1=C(O)C(=O)N(CCN2CCOCC2)C1c1cccc(F)c1)c1cc2ccccc2o1 (stereo not drawn)	none
OC(c1cc(C(F)(F)F)nc2c(Cl)cc(Cl)cc12)C1CCCCN1 (stereo not drawn)	Mdm2 MdmX PPI 68 | Mdm2 MdmX conf 42 | Full FLuc ctr 48
C/C(=N\NC(=O)c1c(C)nc2ccccn12)c1ccccc1F	none
CCCC(=O)NC(c1ccc(Cl)cc1Cl)c1ccc2cccnc2c1O (stereo not drawn)	Beta apoptosis 94, Mdm2 MdmX PPI 81, CSC inhib 109, Gli-Sufu antag 89 | Mdm2 MdmX conf 85 | Full FLuc ctr 55
Cc1cc(C)n(Cc2ccc(NC(=O)c3nn(C)cc3[N+](=O)[O-])cc2)n1	Mdm2 MdmX PPI 71 | Mdm2 MdmX conf 52 | Full FLuc ctr 59
CCn1cc(C(=O)N[C@@H](C)C(=O)NCCCn2ccnc2)c(=O)c2cc3c(cc21)OCO3	none
CC1(C)CC(=O)C2=C(C1)OC1=C(C(=O)CC(C)(C)C1)C2c1ccc(O)cc1O	Beta apoptosis 101.7, Mdm2 MdmX PPI 99.5 | Mdm2 MdmX conf 83.0 | Full FLuc ctr 50.5
COCC(=O)Nc1nnc(-c2ccc(C(C)(C)C)cc2)s1	none (no result: CSC inhib)
Oc1ccc(C[C@H]2CNCCN2CCCCC2CCCCC2)cc1	Mdm2 MdmX PPI 72 | Mdm2 MdmX conf inactive
COc1cc2cc(CN(CCc3cccc(C)c3)C(=S)NCCCN(C)C)c(=O)[nH]c2cc1OC	Mdm2 MdmX PPI 52 | Mdm2 MdmX conf inactive

Screens from PubChem.
